Assay outcomes from PubChem BioAssay.
KAT2A inh: blocks human GCN5L2 histone acetyltransferase. AID 504327. Potency, µM (highest dose often 58.9 µM), inactives show top-dose activity change, negative = inhibition, usual class: inhibitors. hit rate 0.21% among 390,000. GCN5L2 HAT assay, ThioGlo1 CoA-SH fluorescence
Target sequence (Q92830 whole entry, looked up): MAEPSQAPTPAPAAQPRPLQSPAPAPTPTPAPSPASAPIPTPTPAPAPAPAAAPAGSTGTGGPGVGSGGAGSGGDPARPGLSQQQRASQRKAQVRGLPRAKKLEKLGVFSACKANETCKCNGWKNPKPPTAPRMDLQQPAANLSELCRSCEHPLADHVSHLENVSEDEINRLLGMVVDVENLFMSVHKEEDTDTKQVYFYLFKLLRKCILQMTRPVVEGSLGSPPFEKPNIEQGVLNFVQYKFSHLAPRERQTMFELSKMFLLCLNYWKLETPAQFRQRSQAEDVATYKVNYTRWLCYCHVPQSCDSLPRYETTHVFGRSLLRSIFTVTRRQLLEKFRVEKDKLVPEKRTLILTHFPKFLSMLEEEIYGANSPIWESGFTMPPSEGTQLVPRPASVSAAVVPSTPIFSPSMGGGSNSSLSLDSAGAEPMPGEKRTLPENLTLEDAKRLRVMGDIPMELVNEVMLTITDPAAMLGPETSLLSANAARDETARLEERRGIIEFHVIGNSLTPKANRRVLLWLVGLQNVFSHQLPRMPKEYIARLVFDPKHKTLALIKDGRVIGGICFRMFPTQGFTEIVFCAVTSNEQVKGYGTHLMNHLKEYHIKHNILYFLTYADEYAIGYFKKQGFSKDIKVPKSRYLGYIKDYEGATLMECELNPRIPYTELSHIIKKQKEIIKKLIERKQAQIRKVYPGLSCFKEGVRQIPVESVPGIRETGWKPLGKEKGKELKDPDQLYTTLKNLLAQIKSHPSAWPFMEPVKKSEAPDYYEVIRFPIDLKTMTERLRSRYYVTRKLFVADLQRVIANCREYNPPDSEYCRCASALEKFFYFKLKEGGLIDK
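qHTS, 1536-well. 20nM enzyme, pH 7.5 HEPES/EDTA/Tween-20 buffer; 15 min compound preinc., RT. Start: 75uM H3(1-25), 70uM AcCoA, 50uM ThioGlo1. Read Ex340/Em540 at t=0 (autofluorescence flag) and t=20 min.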
Sfp PPTase inh: Sfp phosphopantetheinyl transferase inhibition. Q9F4F7. Biochemical Sfp PPTase activity, qHTS. Potency, µM, for the others: largest response in the series, negative = inhibition, hits mostly inhibitors. hit rate 3.5% among 310,000;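 also: the enzyme is Sfp with the accession as filed and its product quenches rhodamine fluorescence; 0% = enzyme reaction without inhibitor and -100% = no enzyme wells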
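With Hepes-Na pH 7.6 buffer containing 10 mM MgCl2, Sfp (15 nM) modified BHQ-2-YbbR (12.5 uM) using rhodamine-CoA (5 uM). Two reads 30 minutes apart at 525/598 nm yielded each well's rate.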
TrxR1 inh: inhibitors of rat thioredoxin reductase 1; O89049; Potency, µM (series often up to 114 µM), for the others: at the top dose activity change, negative = inhibition, usual class: inhibitors; recombinant rTrxR1, NADPH fluorescence consumption, selenite substrate; hit rate 1% among 390,000; AID 588453; also: nearly all actives have a fitted effect of over 65% in size
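Rat TrxR1 (90 nM in the dispensed reagent) was pre-reduced with 400 uM NADPH for 5 min at room temperature, then incubated with compound for 15 min. After 400 uM selenite was added, NADPH fluorescence (Ex 340/Em 450 nm) was followed for 8 min.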
GLS inh: inhibitors of human glutaminase (GLS). O94925. AID 624170. Potency, µM (doses to about 45.5 µM), without a hit: at the highest dose activity change, negative = inhibition, usual class: inhibitors. hit rate 0.21% among 410,000. GLS enzymatic activity, qHTS titration
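Read-out is an Amplex red fluorescence increase coupled through glutamate oxidase and HRP, measured before and after 30 min room-temperature incubation. hKGA is in 45 mM KH2PO4 (pH 8.2) with 0.02% Tween-20; glutamine added as 1mM solution.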
TrxR1 substrate: is turned over as a substrate by rat TrxR1; O89049; purified TrxR1 substrate turnover, NADPH consumption readout; Potency, µM (doses to about 114 µM), for the others: at the highest dose activity change, negative = substrate turnover; hit rate 0.01% among 390,000; also: nearly all actives have a fitted effect of over 50% in size
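Rat TrxR1, dispensed at 90 nM, was prereduced with 400 uM NADPH (final) for 5 min at ~22 deg C, then incubated with compound 15 min before 400 uM selenite. A first-read NADPH fluorescence drop versus no-compound background flagged substrates.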
VDR inh: vitamin D3 receptor (human) inhibition | AID 504847 | VDR-SRC2-3 peptide fluorescence polarization, 2 h | hit rate 0.93% among 400,000 | Potency, µM, for the others: max response, negative = inhibition, hits mostly inhibitors | P11473
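Signal is fluorescence polarization, reporting how far test compounds block the interaction of VDR with the SRC2-3 coregulator peptide after a 2 h room-temperature incubation.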
Numbers without * were called inactive; ? = inconclusive; . = no result given; ! = not active in a repeat; [ ] = remark or other dose. A selection: hits, their analogues and other compounds. The true share with any hit is near 3.8%. Calls follow the shape of the dose curve; as a rule, active = well fitted curve in the direction sought with a large enough effect; inconclusive = small, poorly fitted or top-dose-only effect, or another doubt; inactive = no such curve, though single readings can be large; an effect the other way counts as inactive or inconclusive. Unless noted, % is scaled to controls: 0 for no effect and ±100 for the full control effect; potency is read from the fitted curve at half-maximal effect.

SMILES	KAT2A inh	Sfp PPTase inh	TrxR1 inh	GLS inh	TrxR1 substrate	VDR inh
C=CCn1c(=S)[nH]c2ccc(Br)cc2c1=O	-5%	13%	-20%	-7%	-5%	?
Cc1cccc2sc(NC(=O)C3CCCO3)nc12 (configuration not stated)	-4%	27%	16%	12%	5%	-5%
O=C(/C=C/c1ccc([N+](=O)[O-])cc1)Nc1ncc([N+](=O)[O-])s1	-29%	40µM*	-2%	-14%	-6%	1%
O=C(CSc1nnc2c(n1)[nH]c1ccccc12)NCc1ccco1	-11%	40µM*	-15%	-1%	0%	-4%
CN(CC(=O)Nc1ccc(N2CCOCC2)cc1)Cc1c(O)ccc2ccccc12	-6%	?	4µM*	-23%	13%[57.1 µM]	28µM*
Cn1c(=O)c2cc(C(=O)NC3CCCCCC3)sc2c2ccccc21	?	.	4%	-6%	3%	0%
CCn1c(CNC(=O)c2cc(OC)c(OC)c(OC)c2)cc2ccccc21	4%	18%	14%	0%	-3%	14%
c1ccc(Cn2nnnc2C(c2cccs2)N2CCOCC2)cc1 (configuration not stated)	-15%	3%	5%	15%	4%	-5%
CCC(=C(c1ccc(OC)cc1)c1ccc(OC)cc1)c1cn(CC(O)CN2CCN(C)CC2)c2ccccc12 (configuration not stated)	0%	50µM*	7%	18%	3%	-22%
CCOC(=O)CN1C(=O)S/C(=C\c2ccc(-c3ccc(C(=O)O)c(Cl)c3)o2)C1=O	?	50µM*	-22%	?	-6%	?
CC1=C/C(=C(\c2cc(C)c(O)c(Br)c2)c2ccccc2S(=O)(=O)O)C=C(Br)C1=O	-20%	45µM*	-6%	?	-1%	132%
CCCCCC(=O)N1C[C@H](O)[C@@H](n2cc(-c3ccc(F)cc3)nn2)C[C@@H]1c1ccc(C)cc1	.	.	.	-3%	.	.
CCOC(=O)c1ccc(-n2c(CCC(=O)O)ccc2-c2ccc(F)cc2)cc1	-4%	-2%	-41%	21%	4%[57.1 µM]	-30%
COC(=O)/C(=C/c1cccnc1)NC(=O)c1ccccc1	-3%	10%	-14%	9%	-8%	1%
CCCCCc1c(-c2ccc(Cl)cc2)ncn1CCc1ccccc1OC	.	.	.	-17%	.	.
CCOc1cc(-c2nc(C)c(C(C)=O)n2O)ccc1OCC(=O)Nc1ccc(F)cc1	-6%	-3%	10%	16%	-10%	-27%
COc1ccc(NC(=O)/C=C\C(=O)N(c2ccc(C(C)C)cc2)C(C(=O)NCc2ccco2)c2ccc(F)cc2)cc1 (configuration not stated)	-5%	.	21%[57.1 µM]	-3%	0%[57.1 µM]	13%
CCOc1cccc(=O)c2c(C)n(-c3ccc(C(=O)O)cc3)c(C)c12	-11%	28µM*	-17%[57.1 µM]	17%	1%[57.1 µM]	-22%
COC(=O)c1ccc(-c2ccc(C(c3c(C)[nH][nH]c3=O)c3c(C)[nH][nH]c3=O)o2)cc1	-21%	50µM*	-20%	-10%	-23%	35µM*
C=CCNC(=O)/C(C#N)=C/c1ccc(OS(=O)(=O)c2ccc(C)cc2)c(OC)c1	-8%	-2%	-39%	10%	12%[57.1 µM]	28µM*
O=[N+]([O-])c1ccc(C2CC(c3ccccc3)=Nc3ccccc3S2)cc1 (configuration not stated)	-15%	10µM*	18%[2.29 µM]	-1%	6%[2.29 µM]	?
ClC(Cl)(Cl)c1nc2ccccc2n2nncc12	-11%	14%	31%	11µM*	-1%	-7%
Cc1ccc(N2CN=c3s/c(=C\c4cccnc4)c(=O)n3C2)cc1	-5%	-27%	-12%	?	-10%	9%
CC1(C)Cc2c(C#N)c(NCCO)nc(-c3ccco3)c2CO1	-6%	16µM*	-4%[57.1 µM]	0%	42%[57.1 µM]	-2%
Cc1c(NC(=O)CSCc2ccco2)c(=O)n(-c2ccccc2)n1C	-5%	14%	4%	-4%	0%	10%
SMILES	KAT2A inh	Sfp PPTase inh	TrxR1 inh	GLS inh	TrxR1 substrate	VDR inh
CC(=O)c1sc2nsc(SCCN3CCCC3)c2c1N	-12%	40µM*	7%[57.1 µM]	2%	-3%[57.1 µM]	-9%
O=C(Oc1ccc(/C=N/Nc2ccccc2)cc1)c1ccccc1	-17%	-14%	27%[57.1 µM]	3%	-10%	18%
O=C(CSc1cn(CC(=O)N2CCCCC2)c2ccccc12)NCc1ccccc1Cl	-1%	.	24%	-4%	-1%	0%
CCOC(=O)c1cc(-c2ccccc2)nn1-c1ccccn1	4%	0%	12%	-6%	-2%	-12%
CCc1nc2c3cnn(-c4cc(Cl)ccc4C)c3ncn2n1	-7%	-3%	25%[57.1 µM]	-2%	17%[57.1 µM]	-11%
CC(C)(C)c1ccc(C[C@H](C(=O)O)N2C(=O)c3ccc(C(=O)O)cc3C2=O)cc1	-5%	31%	.	.	.	.
O=C(Nc1nc(-c2ccccn2)cs1)c1ccc([N+](=O)[O-])o1	-27%	16µM*	?	16%	-7%	-12%
Cc1ccc(S(=O)(=O)N/N=C/c2ccc(O)c(O)c2)cc1[N+](=O)[O-]	-15%	?	11µM*	-5%	2%	11%
Cc1ccc2nc(/C(C#N)=C/c3ccc(-c4cccc([N+](=O)[O-])c4)o3)[nH]c2c1	-19%	-16%	-5%	-5%	-10%	-3%
COc1cc2c(cc1OC)CN(C(=O)CSc1nnc3scc(-c4ccccc4)n13)CC2	-9%	71µM*	12%[57.1 µM]	2%	10%[57.1 µM]	-16%
COc1ccc(N2C(=O)CC(Sc3ncn[nH]3)C2=O)c(OC)c1 (configuration not stated)	-12%	5.6µM*	0.5µM*	31%	9%[57.1 µM]	0%
CCn1c(CNC(=O)c2ccccc2F)nnc1SCC(=O)Nc1nncs1	1%	-3%	-14%[57.1 µM]	-2%	-7%[57.1 µM]	-16%
CCN1CCSc2ccc(C(=O)NCc3ccccc3C)cc21	-16%	-8%	69%	17%	73%[57.1 µM]	-5%
CCC(CC)c1nnc(NC(=O)c2ccc3c(c2)OCO3)s1	-14%	45µM*	23%	?	8%	79µM*
Cc1nn(-c2ccccc2)c(Cl)c1/C=N/Nc1ccc(Cl)c(C(=O)O)c1	-7%	2%	-3%[57.1 µM]	16µM*	-14%	-11%
CN(N=Cc1ccccc1O)c1ccc2ccccc2n1	.	.	.	10%	.	.
COCCCC/C(=N\OCCN)c1ccc(C(F)(F)F)cc1	-5%	56µM*!	13%	-3%	2%	13%
O=C(/C=C/c1ccco1)c1cccc([N+](=O)[O-])c1	.	.	-62%[57.1 µM]	-1%	4%[11.4 µM]	71µM*
CCn1nc([N+](=O)[O-])c(C(C#N)c2nc3cc(C(F)(F)F)ccc3s2)c(Cl)c1=O (configuration not stated)	?	-18%	32µM*	17%	-9%	?
FC(F)(F)c1cccc(NC(=S)Nc2cccc(NC(=S)Nc3cccc(C(F)(F)F)c3)n2)c1	-5%	20µM*	?	-14%	-10%	-16%
